Reference: PubChem BioAssay (NCATS)
Values joined by “and” are separate entries in the source; they are usually repeats but may differ in a detail not shown here. Equal entries are not always repeated. Records with an inconclusive call do not appear. Unmarked numbers belong to inactive results. Active and inactive are the calls of the source. Calls follow the shape of the dose curve; as a rule, active = well fitted curve in the direction sought with a large enough effect; inconclusive = small, poorly fitted or top-dose-only effect, or another doubt; inactive = no such curve, though single readings can be large; an effect the other way counts as inactive or inconclusive.

Key:
[1] = Primary qHTS for inhibitors of nuclear receptor binding SET domain protein 2 (NSD2) in an isogenic RCH-ACV NSD2 p.E1099K mutant (9B) (AID 1645876); settings: RCH-ACV NSD2 E1099K (9B) viability, CellTiter-Glo, 72 h; series mostly up to 44.9 µM
[2] = Primary qHTS for inhibitors of nuclear receptor binding SET domain protein 2 (NSD2) in an RCH-ACV wild type WT cells (2C) (AID 1645877); settings: RCH-ACV (leukaemia line) NSD2 WT (2C) viability, CellTiter-Glo, 72 h; series mostly up to 44.9 µM
% is scaled to controls: 0 for no effect and ±100 for the full control effect; potency is read from the fitted curve at half-maximal effect.
Also: nearly all actives have a fitted effect of over 70% in size.

SMILES | Potency [1] | Potency [2] | activity change, negative = viability loss [1] | activity change, negative = cell killing [2]
C[C@@H]1C[C@H]2O[C@@]3(O[C@@H]2C(C)(C)O)C(O)[C@@]2(C)C4CCC5C(C)(C)[C@@H](O[C@H]6OC[C@H](O)[C@@H](O)[C@@H]6O)CC[C@@]56C[C@@]46CC[C@]2(C)C13 (stereo partly specified) | inactive | inactive |  | 
C=CC(C)(C)C12CC3C(=O)N4C(CC5(C(C)(C)C=C)c6ccccc6NC45)C(=O)N3C1Nc1ccccc12 (stereo unspecified) | inactive | inactive |  | 
CCn1nc(C2CCN(C(=O)CCO)CC2)nc1-c1cnc(N)c(-c2nnc(C(C)(C)C)o2)n1 | 164 nM (active) and 296 nM (active) | 64.9 nM (active) and 263 nM (active) |  | 
Cc1cc(-c2ncc(-c3cccnc3)cc2/C=C/c2ccccc2)cnc1-c1cccnc1 | inactive | inactive |  | 
CC(=O)Nc1nc(C)c(-c2nc(N3CCCC(O)C3)no2)s1 (stereo unspecified) | 0.916 µM (active) | 1.15 µM (active) |  | 
CCCCCCCCC(=O)N[C@H](CN1CCCC1)[C@H](O)c1ccc2c(c1)OCCO2 | 23 µM (active) | 18.3 µM (active) |  | 
C/C1=C\[C@@H](C)C[C@@H](C)[C@@H](Cc2cnco2)OC(=O)/C(C)=C/[C@@H](C)C[C@@H](C)[C@@H](Cc2cnco2)OC1=O | 1.78 µM (active) | 3.17 µM (active) |  | 
C#CCCCn1cc(-c2cccc3c2N[C@H](C)CC(=O)N3)cn1 | 23 µM (active) | 14.5 µM (active) |  | 
COC1CC/C=C(\C)C(=O)Nc2cc(O)cc(c2)CC(C)CC(OC)C(O)C(C)/C=C(\C)C1OC(N)=O (stereo unspecified) | 2.52 µM (active) | 2.82 µM (active) |  | 
N[C@@H]1c2cccnc2[C@H](OC(=O)N2CCC(n3c(=O)[nH]c4ncccc43)CC2)CC[C@H]1c1cccc(F)c1F | inactive | inactive |  | 
Cn1ncc2cc(-c3cnc(N)c(Cl)c3N3CCC4(CCNC4=O)CC3)ccc21 | 2.05 µM (active) and 3.72 µM (active) | 0.0934 µM (active) |  | 
C=C1CCC2C(C)(C(=O)O)CCCC2(C)C1CCC1=CCOC1=O (stereo unspecified) | inactive | inactive |  | 
C[C@@H]1O[C@@H](O[C@H]2[C@@H](OC(=O)[C@]34CCC(C)(C)CC3C3=CCC5[C@@]6(C)C[C@H](O)[C@H](O[C@@H]7O[C@H](CO)[C@@H](O)[C@H](O)[C@H]7O[C@@H]7OC[C@@H](O)[C@H](O)[C@H]7O)[C@@](C)(C(=O)O)C6CC[C@@]5(C)[C@]3(C)CC4)OC[C@H](O)[C@@H]2O)[C@H](O)[C@H](O)[C@H]1O[C@@H]1OC[C@@H](O)[C@H](O)[C@H]1O (stereo partly specified) | 1.54 µM (active) | 2.18 µM (active) |  | 
CCC/C=C/C=C/C1CC(O)C2(O)C(=O)OCC12 (stereo unspecified) | inactive | inactive |  | 
CC#CC(=O)Nc1ccc2ncnc(Nc3cccc(Br)c3)c2c1 | 1.29 µM (active) and 1.3 µM (active) | 1.03 µM (active) and 1.16 µM (active) |  | 
O=c1[nH]cnc2c([C@@H]3N[C@H](CO)[C@@H](O)[C@H]3O)c[nH]c12 | inactive | inactive |  | 
C=C1CC[C@@H](O)[C@]2(C)C[C@H]3OC(=O)C(=C)[C@H]3CC12 (stereo partly specified) | 16.3 µM (active) | 12.9 µM (active) |  | 
C=C1C(=O)O[C@@H]2[C@H]1CC[C@H](C)C(CCC(=O)O)C2(C)O (stereo partly specified) | 18.3 µM (active) | 12.9 µM (active) |  | 
CC(C)NC(=O)N1CC[C@H](N=C2Nc3cc(F)ccc3N(CC(F)F)c3ccc(Cl)cc32)C1 |  |  | -17% [at 9.23 µM] | 1.84% [at 9.23 µM]
C=C(C)C(=O)O[C@H]1C[C@@](C)(O)C2(O)CCC(C)(/C=C3/OC(=O)C(COC)=C31)O2 (stereo partly specified) | 1.42 µM (active) | 0.713 µM (active) |  | 
C=C1CC[C@@H](O)[C@]2(C)CC[C@H]3C(=C)C(=O)O[C@@H]3[C@@H]12 | 20.5 µM (active) | 16.3 µM (active) |  | 
CN1CCN(c2ccc(OC(F)(F)F)c(Nc3ncc4c(n3)-c3c(c(C(N)=O)nn3CCO)CC4)c2)CC1 | 57.8 nM (active) and 118 nM (active) | 72.8 nM (active) and 132 nM (active) |  | 
CC(=O)O[C@@H]1CC[C@@]2(C)[C@H](CC[C@@H]3[C@@H]2C[C@H](OC(C)=O)[C@]2(C)[C@@H](C(C)=O)CC[C@@H]32)C1 | 23 µM (active) | 23 µM (active) |  | 
